Holding throughout (assay): NCI-60 one-dose screen, 48 h (100 = growth as untreated, 0 = no growth, -100 = all killed)
Assay [1] has as its system SK-MEL-2 melanoma. The note with it: 10 µM.
Assay [2] concerns EKVX NSCLC. The settings on record: 10 µM.
The test system of assay [3] is SN12C renal. The note with it: 10 µM.
Assay [4] deals with UO-31 renal. The settings on record: 10 µM.
For assay [5], the system named is TK-10 renal. The note with it: 10 µM unless noted.
Assay [6] concerns ACHN renal. The note with it: 10 µM.
Assay [7] deals with CAKI-1 renal. The settings on record: 10 µM.
Assay [8] relates to A498 renal. The settings on record: 10 µM.
The subject of assay [9] is CCRF-CEM leukemia. The settings on record: 10 µM.
In assay [10] the test system is MOLT-4 leukemia. The note with it: 10 µM.

Each structure is given as a SMILES string. The panel holds about 83,000 compounds, 20% with a hit somewhere; the sample as a whole holds those more often.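 Each cell line was grown in a 96-well plate and treated with one concentration of compound for 48 hours. Values below 10 were considered active.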 A number with no mark means an inactive call. Active and inactive are the calls of the source.

As to `CCCCC/C=N/Nc1nc(C)cc(=O)[nH]1`, the growth in assay [1] was 121%; in assay [2] it was 91.4%; in [3], 97.4%; in [4] it was 92.1%; in assay [5], 108%; in [6], 102%. The growth was 88.3% in assay [7], 96.2% in [8], 105% in assay [9] and 95.3% in [10].
On to `CC(=O)N(C)c1ccc([N+](=O)[O-])cc1`, for which the growth in assay [1] was 92%; in assay [2], 122%; in [3], 96.9%; in [4], 104%; in [5], 95.8%; in assay [6], 99.4%. Besides, the growth in [7] is 107%; in assay [8], 116%; in assay [9], 119%; in assay [10] it was 75.9%.
Consider `COC(=O)/C=C\C(=O)OC`, for which the growth is 114% in assay [1]; 122% in assay [2]; 102% in [3]; 81.1% in assay [4]; 109% in assay [5]; 113% in [6]. Also, the growth was 112% in [7], 104% in assay [8], 110% in assay [9] and 87.8% in [10].
For `Cc1ccc(N)cc1[N+](=O)[O-]`, the growth in assay [1] is 128%; in assay [2], 113%; in assay [3], 109%; in assay [4], 83.3%; in assay [5], 107%; in [6], 108%. Besides, the growth in assay [7] is 102%; in [8] it was 117%; in assay [9] it was 84.6%; in assay [10], 76.3%.
On to `Oc1ccccc1-c1nnco1`, for which the growth was 96.4% in assay [1]; 107% in [2]; 83.2% in [3]; 55% in [4]; 95.4% in assay [5]; 83% in [6]. For the same compound, the growth in assay [7] is 100%; in [8] it was 75.9%; in [9], 89%; in assay [10], 90.1%.
In the case of `CCOC(=O)CCCC(=O)OCC`, the growth is 111% in [1]; 108% in assay [2]; 114% in assay [3]; 89.7% in assay [4]; 101% in [5]; 105% in assay [6]. Further, the growth in [7] was 95.2%; in assay [8] it was 92.1%; in assay [9] it was 110%; in [10], 101%.
As for `CC12CC3CC1C(C(=O)O2)C3C(=O)O` (stereo not drawn), the growth was 94.7% in assay [1]; 105% in assay [2]; 105% in assay [3]; 93.5% in [4]; 94.5% in [5]; 105% in assay [6]. Moreover, the growth is 102% in [7], 106% in assay [8], 101% in assay [9] and 100% in assay [10].
As to `O=C(/C=C\c1ccc(O)cc1)c1ccccc1`, the growth in [1] is 114%; in [2], 91.3%; in [3], 89%; in assay [4], 67.8%; in assay [5], 95.2%; in [6] it was 97.2%. Also, the growth in assay [7] was 85.1%; in [8], 114%; in assay [10], 96.1%.
With `O=C(NN=C1CCCCC1)C(=O)NN=C1CCCCC1`, the growth in assay [1] is 91.2%; in assay [2], 109%; in assay [3], 106%; in assay [4] it was 95.6%; in assay [5] it was 99%; in assay [6] it was 109%. For the same compound, the growth in assay [7] is 110%; in [8] it was 119%; in [9], 85.6%; in assay [10], 90.9%.
Turning to `Oc1ccc(N=Nc2ccc(Br)cc2)c(O)c1`, the growth in assay [1] is -5.42% (active); in assay [2], 47.4%; in assay [3], 54.1%; in [4], 30.3%; in [5] it was 39.2%; in [6], 49.8%. Moreover, the growth in assay [7] was 3.01% (active); in [8], 23.5%; in [9] it was -20% (active); in [10], 21.2%.
Turning to `CC1CCC(C(=O)O)N1` (stereo not drawn), the growth in assay [1] is 91.5%; in assay [2], 107%; in [3], 92.7%; in assay [4] it was 76.5%; in [5], 101%; in [6] it was 91.6%. For the same compound, the growth in assay [7] is 92.3%; in [8], 84%; in [9], 101%; in assay [10] it was 87.8%.
For the compound `C/C=C/CC(C)C(O)C1C(=O)NC(CC)C(=O)N(C)CC(=O)N(C)C(CC(C)C)C(=O)NC(C(C)C)C(=O)N(C)C(CC(C)C)C(=O)NC(C)C(=O)NC(C)C(=O)N(C)C(CC(C)C)C(=O)N(C)C(CC(C)C)C(=O)N(C)C(C(C)C)C(=O)N1C` (stereo not drawn), the growth is -36.5% (active) in [1]; 26.7% in assay [2]; 27.4% in [3]; 24.1% in [4]; 31.3% in [5]; 16.8% in [6]. Also, the growth in assay [7] is 31%; in assay [8], -5.73% (active); in assay [10] it was -4.07% (active).
For the compound `C[C@]12CC[C@@H]3c4ccc(OCC(=O)O)cc4CC[C@H]3[C@@H]1CCC2=O`, the growth in [1] is 105%; in [2] it was 117%; in assay [3] it was 102%; in [4], 86.1%; in assay [5] it was 103%; in [6] it was 96.9%. Besides, the growth in assay [7] was 113%; in [8] it was 78.1%; in [9], 116%; in assay [10], 86.2%.
In the case of `CCOC(=O)CNN`, the growth is 113% in assay [1]; 113% in assay [2]; 101% in assay [3]; 91.4% in assay [4]; 102% in assay [5]; 119% in assay [6]. The growth is 106% in assay [7], 79.6% in assay [8], 97.8% in assay [9] and 112% in [10].
Regarding `CN(C)c1ccc(CNC(C(=O)c2ccccc2)c2ccccc2)cc1` (stereo not drawn), the growth in assay [1] is 74.5%; in assay [2], 101%; in [3] it was 115%; in [4], 102%; in [5], 112%; in assay [6] it was 101%. In addition, the growth in [7] was 102%; in assay [8] it was 8.44% (active); in [9], 90.9%; in assay [10], 94.9%.

The values above are taken from PubChem BioAssay (NCI).
